This passage reports composite z-score results from PubChem BioAssay.

This experiment concerns Chordin-like protein 2 (CHRDL2). Kind of experiment: compounds binding chordin-like 2 – biochemical, small-molecule microarray, 635 nm fluorescence, primary screen (AID 1126).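 Note: printed compound slides probed with Chrdl2 protein at 4 µg/mL for 1 h at 4 C; score merges 667 nm emission intensity with signal to noise over three replicate slides.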 To be noted: fluorescence 635 nm, higher = more signal.
As for `CCCN1C(=O)[C@]2(CCS(=O)(=O)c3ccccc3)N=C(c3ccc(OCCCO)cc3)O[C@@H]2c2ccccc21`, the composite z-score is 0.359. For the compound `CC(C)(C)C(=O)N[C@@H](c1ccc(Cl)cc1)[C@]1(C)C[C@H]1C1CCCCC1`, the composite z-score is -0.319. As for `COc1cc(CO)cc(I)c1O[C@H]1C=C(C(=O)NCCO)C[C@@H](N(CCN2CCOCC2)C(=O)C2CCOC2)[C@@H]1O` (stereo not given in full), the figure is 0.486. As to `C[C@]1(C(=O)NC2CC2)c2ccccc2C(=O)N(Cc2cc(C(F)(F)F)cc(C(F)(F)F)c2)[C@H]1c1ccc(CO)cc1`, the composite z-score is 0.39. `COCCOC(=O)N1C(=O)[C@@]2(c3ccccc31)[C@H](c1ccccc1OCCO)N1[C@H](c3ccccc3)[C@H](c3ccccc3)OC(=O)[C@H]1[C@@H]2C(=O)Nc1nc2ccccc2s1` displayed a composite z-score of 0.651.

As for `CC(=O)NCCCC[C@@H]1NC(=O)[C@@H]2C[C@H](C(=O)NCCCCCCNC(=O)CS)[C@H](c3cccc(OCCO)c3)N2C1=O`, the composite z-score was determined as 0.568. In the case of `CCCCC(=C=CC[C@@H](O)c1ccccc1OCCO)CCO` it was -0.638.

With `C=C(COC)/C(=C/C[C@H](OC(=O)c1ccncc1)c1ccc(OCCO)cc1)c1cnc2ccccc2c1`, the composite z-score came out at 1.26.

In turn, `COC(=O)[C@@]1(Cc2ccc(F)cc2)[C@@H]2[C@@H](CC(=O)[C@H]2CC(=O)C(=O)N(C)C)CN1C(=O)c1ccccc1` showed a composite z-score of -0.633.

For `NCCCCCNC(=O)[C@@H]1C[C@@H]2C(=O)N[C@@H](Cc3ccccc3)C(=O)N2[C@@H]1c1cccc(OCCO)c1`, the composite z-score is -0.0335. In the case of `Cc1ccc(C(C)CC(O)C2C=CC3C(=O)N(C)C(=O)C3N2NC(=O)OC(C)(C)C)o1` (stereo not given) it was 0.541; in that of `COCCOC(=O)N1C(=O)[C@@]2(c3cc(C#Cc4ccc(OC)cc4)ccc31)[C@H](c1ccc(O)cc1)N1[C@H](c3ccccc3)[C@H](c3ccccc3)OC(=O)[C@H]1[C@@H]2C(=O)NC[C@H](O)c1ccccc1`, 0.374. As for `O=C(C1N=C(c2ccc(OCCCO)cc2)N(c2ccccc2)O1)N1CCOCC1` (stereo not given), the figure is -0.114; as for `O=C1O[C@@H](c2ccccc2)[C@@H](c2ccccc2)N2[C@@H](c3ccc(OCCO)cc3)[C@]3(C(=O)Nc4ccccc43)[C@@H](C(=O)NC[C@H](O)c3ccccc3)[C@H]12`, 0.895. As for `O=C(O)[C@@]1(CCS(=O)(=O)c2ccccc2)COC(c2ccc(OCCCO)cc2)=N1`, the figure is -0.724; as for `O=C1O[C@H](c2ccccc2)[C@H](c2ccccc2)N2[C@H]1[C@@H](C(=O)O)[C@]1(C(=O)Nc3ccc(C#CCCO)cc31)[C@H]2c1ccc(O)cc1`, -0.823; as for `O=C1C2C=CC(C(O)C(c3ccccc3)c3ccccc3)N(n3cnnc3)C2C(=O)N1Cc1ccccc1` (stereo not given), 0.121.

`CCOC(=O)C[C@H]1[C@H](OC(=O)c2ccc(C(=O)c3ccccc3)cc2)[C@@H](NC(=O)c2ccc(-c3ccccc3)cc2)c2cc(OCCCO)ccc2N1C(=O)c1ccccc1`: the composite z-score came out at 0.303. As for `CN1C(=O)[C@]2(Cc3ccccc3)N=C(c3ccc(OCCCO)cc3)O[C@@H]2c2ccccc21`, the figure is 0.572. In the case of `CC(CO)N1C(=O)[C@@H]2C3C(=O)OCCC/C=C\[C@H]3OC23C=CCN(c2ccc4ccccc4c2)C(=O)[C@@H]13` (stereo not given in full) it was -0.535. In the case of `Cc1ccc(S[C@]2(C(=O)NC3CC3)CC(=O)N(C3Cc4ccccc4C3)[C@@H]2c2ccc(CO)cc2)cc1` it was -0.759; in that of `COCCOC(=O)N1C(=O)[C@@]2(c3cc(C#CC4=CCCCC4)ccc31)[C@H](C(=O)Nc1nc3ccccc3s1)[C@H]1C(=O)O[C@H](c3ccccc3)[C@H](c3ccccc3)N1[C@@H]2c1ccc(OCCO)cc1`, 0.984; in that of `CC(C)C[C@@H]1NC(=O)[C@H]2C[C@@H](C(=O)NCCCCCCN)[C@@H](c3ccc(O)cc3)N2C1=O`, 1.22.

With `C=CCN(Cc1ccccc1)C(=O)C(c1cccs1)N(CCOCCO)C(=O)/C=C\C(=O)O` (stereo not given), the composite z-score was -3.82. The compound `O=C1OCCC/C=C\[C@H]2OC34C=CCN(CCN5CCOCC5)C(=O)[C@H]3N(CCCO)C(=O)[C@@H]4C12` (stereo not given in full) returned a composite z-score of -0.575.

For `[N-]=[N+]=NCc1ccccc1C[C@]1(C(=O)N2CCOCC2)N=C(c2ccc(OCCCO)cc2)O[C@H]1c1ccccc1N=[N+]=[N-]`, the composite z-score was determined as 0.519. As for `C=CCNC(=O)[C@H]1[C@@H]2C(=O)O[C@@H](c3ccccc3)[C@@H](c3ccccc3)N2[C@@H](c2ccccc2OCCO)[C@]12C(=O)Nc1ccc(C#CC3=CCCCC3)cc12`, the figure is 0.495; as for `C=CCN1C(=O)[C@@]2(O[C@@H](CCO)[C@H]([Si](C)(C)c3ccc(OC)cc3)[C@H]2C)c2cc(NC(=O)c3ccc(OC)cc3)ccc21`, 0.927; as for `C=CCNC(=O)[C@H]1[C@@H]2C(=O)O[C@@H](c3ccccc3)[C@@H](c3ccccc3)N2[C@@H](c2ccc(OCCO)cc2)[C@]12C(=O)N(C(=O)OCCOC)c1ccccc12`, 0.176. Consider `O=C1OCCC/C=C\[C@H]2OC34C=CCN(Cn5nnc6ccccc65)C(=O)[C@H]3N(CCCCCCO)C(=O)[C@@H]4C12` (stereo not given in full), for which the composite z-score was -1.25. In the case of `COCCCNC(=O)C1N=C(c2ccc(OCCCO)cc2)N(c2ccccc2)O1` (stereo not given) it was -0.289. As for `COc1ccc(CCNC(=O)[C@@H]2c3ccccc3C(=O)N(C3Cc4ccccc4C3)[C@H]2c2ccc(CO)cc2)cc1`, the figure is -0.551; as for `COC(=O)[C@@]1(Cc2ccc(OC)cc2)[C@H]2c3cc(C(=O)N4CCCC4)n(Cc4ccc(OC)c(OC)c4)c3C[C@H]2CN1C(=O)c1ccccc1`, 0.206.

`COc1ccc([Si](C)(C)[C@H]2[C@H](CCO)O[C@@]3(C(=O)N(C)c4c(Br)cc(C)cc43)[C@@H]2C)cc1` yielded a composite z-score of 0.344. In the case of `CCOC(=O)[C@H]1C/C=C/C[C@H](C(=O)OCC)C(=O)O[C@H]2[C@@H](OC)O[C@H](CO)[C@@H](OC(=O)Nc3cccc(F)c3)[C@@H]2OC1=O` it was 0.306.
